In all, about 5,500 compounds went through this assay and about 2,000 (36%) were called active. Roughly 18% stayed inconclusive and do not appear here. Rule as the data show it: active = normalized growth mostly below about 0.91 (no sharp cut-off); inconclusive = no clear call, values can overlap the other calls; inactive = mostly above about 0.92. Some of the results follow.
Test: chemical genetic growth profiling, strain panel (AID 1159580);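 also: tested at 20 µM; growth read once vehicle control cultures reached saturation at 30 °C; 1 = growth at the plate median or of vehicle wells; lower values mean less growth of the strain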
Conditions: S. cerevisiae deletion strains, growth OD
[1] = locus YAR019C, strain CDC15, active compounds read low
[2] = locus YBL105C, strain PKC1, active compounds read low
[3] = locus YBR135W, strain CKS1, active compounds read low
[4] = locus YBR136W, strain MEC1, active compounds read low
[5] = locus YBR160W, strain CDC28, active compounds read low
[6] = locus YDL017W, strain CDC7, active compounds read low
[7] = locus YDL028C, strain MPS1, active compounds read low
[8] = locus YDL101C, strain DUN1, active compounds read low
[9] = locus YDL108W, strain KIN28, active compounds read low
[10] = locus YDL214C, strain PRR2, active compounds read low
[11] = locus YDR052C, strain DBF4, active compounds read low
[12] = locus YDR054C, strain cdc34, active compounds read low
[13] = locus YDR226W, strain ADK1, active compounds read low
[14] = locus YDR477W, strain SNF1, active compounds read low
[15] = locus YER123W, strain YCK3, active compounds read low
[16] = locus YER133W, strain GLC7, active compounds read low
[17] = locus YFL009W, strain cdc4, active compounds read low
[18] = locus YFL029C, strain CAK1, active compounds read low
[19] = locus YFR003C, strain YPI1, active compounds read low
[20] = locus YFR019W, strain FAB1, active compounds read low
[21] = locus YFR028C, strain CDC14, active compounds read low
[22] = locus YGR040W, strain KSS1, active compounds read low
[23] = locus YGR052W, strain FMP48, active compounds read low
[24] = locus YGR092W, strain DBF2, active compounds read low
[25] = locus YHR079C, strain IRE1, active compounds read low
[26] = locus YHR082C, strain KSP1, active compounds read low
[27] = locus YHR205W, strain SCH9, active compounds read low
[28] = locus YIL147C, strain SLN1, active compounds read low
[29] = locus YJL095W, strain BCK1, active compounds read low
[30] = locus YJL157C, strain FAR1, active compounds read low
[31] = locus YJR016C, strain ILV3, active compounds read low
[32] = locus YJR066W, strain TOR1 (second series), active compounds read low
[33] = locus YJR066W, strain TOR1, active compounds read low
[34] = locus YKL048C, strain ELM1, active compounds read low
[35] = locus YKL067W, strain YNK1, active compounds read low
[36] = locus YKL101W, strain HSL1, active compounds read low
[37] = locus YKL193C, strain SDS22, active compounds read low
[38] = locus YKL203C, strain TOR2, active compounds read low
[39] = locus YLR113W, strain HOG1, active compounds read low
[40] = locus YLR133W, strain CKI1, active compounds read low
[41] = locus YLR403W, strain SFP1, active compounds read low
[42] = locus YML070W, strain DAK1, active compounds read low
[43] = locus YMR001C, strain CDC5, active compounds read low
[44] = locus YMR205C, strain PFK2 (second series), active compounds read low
[45] = locus YMR277W, strain FCP1, active compounds read low
[46] = locus YNL006W, strain LST8, active compounds read low
[47] = locus YNL020C, strain ARK1, active compounds read low
[48] = locus YNL161W, strain CBK1, active compounds read low
[49] = locus YNL183C, strain NPR1, active compounds read low
[50] = locus YNL207W, strain RIO2, active compounds read low
[51] = locus YNL222W, strain SSU72, active compounds read low
[52] = locus YNL307C, strain MCK1 (second series), active compounds read low
[53] = locus YOL078W, strain AVO1, active compounds read low
[54] = locus YOL136C, strain PFK27, active compounds read low
[55] = locus YOR061W, strain CKA2, active compounds read low
[56] = locus YOR119C, strain RIO1, active compounds read low
[57] = locus YOR231W, strain MKK1, active compounds read low
[58] = locus YOR329C, strain SCD5, active compounds read low
[59] = locus YPL031C, strain PHO85, active compounds read low
[60] = locus YPL153C, strain RAD53, active compounds read low
[61] = locus YPL204W, strain HRR25, active compounds read low
[62] = locus YPL209C, strain IPL1, active compounds read low
[63] = locus YPL256C, strain CLN2, active compounds read low
[64] = locus YPR025C, strain CCL1, active compounds read low
[65] = locus YPR111W, strain DBF20, active compounds read low
[66] = strain NNK1, active compounds read low
[67] = strain TSCII, active compounds read low

Measured: normalized growth

O=C(CSC1=NNC(c2ccccn2)S1)Nc1ccccc1 (stereo not drawn)
inactive: [1] 1 | [2] 0.998 | [3] 0.994 | [4] 1 | [5] 1 | [6] 1.01 | [7] 0.998 | [8] 0.997 | [9] 1 | locus YDL132W, strain cdc53, active compounds read low 0.995 | [10] 0.984 | [11] 0.994 | [12] 1 | [13] 1 | [14] 0.971 | [15] 0.951 | [16] 0.962 | [17] 1 | [18] 0.998 | [19] 1.01 | [20] 0.966 | [21] 1 | [22] 0.976 | [23] 1.08 | [24] 0.929 | [25] 1.08 | [26] 1.27 | [27] 0.97 | [28] 1 | [29] 1.08 | locus YJL128C, strain PBS2, active compounds read low 0.976 | [30] 0.934 | [31] 1 | [32] 0.942 | [33] 1.27 | [34] 0.949 | [35] 0.987 | [36] 0.981 | [37] 0.997 | [38] 1.03 | [39] 1.06 | [40] 0.933 | [41] 0.92 | [42] 0.966 | [43] 1 | [44] 0.955 | [45] 1 | [46] 1.02 | [47] 0.936 | [48] 0.999 | [49] 1.01 | [50] 0.995 | [51] 1 | [52] 0.949 | [53] 0.995 | [54] 0.967 | [55] 0.96 | [56] 0.973 | [57] 1.11 | [58] 1 | [59] 0.973 | [60] 0.955 | [61] 0.923 | [62] 1 | [63] 1.03 | [64] 0.999 | locus YPR106W, strain ISR1, active compounds read low 1.01 | [65] 1.01 | [66] 0.995 | [67] 0.996

C#CCSC1=NNC(c2ccccn2)S1 (stereo not drawn)
active: [1] 0.583 | [8] 0.45 | [10] 0.163 | [12] 0.531 | [14] 0.136 | [15] 0.125 | [16] 0.162 | [17] 0.573 | [18] 0.517 | [20] 0.111 | [21] 0.763 | [22] 0.176 | [23] 0.175 | [24] 0.119 | locus YHR030C, strain SLT2, active compounds read low 0.135 | [25] 0.122 | [26] 0.21 | [27] 0.123 | [29] 0.129 | [30] 0.119 | [31] 0.596 | [32] 0.124 | [33] 0.172 | [34] 0.262 | [35] 0.137 | [36] 0.173 | [37] 0.618 | [38] 0.153 | [39] 0.225 | [40] 0.152 | [41] 0.045 | [42] 0.12 | [43] 0.821 | [44] 0.167 | [45] 0.481 | [46] 0.892 | [47] 0.137 | [48] 0.738 | [49] 0.171 | [50] 0.811 | [51] 0.635 | [52] 0.151 | [53] 0.527 | [54] 0.13 | [55] 0.183 | [56] 0.139 | [57] 0.149 | [58] 0.855 | [59] 0.162 | [60] 0.126 | [61] 0.141 | [63] 0.149 | [66] 0.408 | [67] 0.541
inactive: [2] 0.945 | [3] 0.928 | [4] 0.924 | [5] 0.932 | [6] 0.947 | [7] 0.917 | [9] 0.932 | [11] 0.94 | [13] 0.975 | [19] 0.957 | [28] 0.932 | [62] 0.951 | [64] 0.931 | [65] 0.928

CC(C)=CCCC(C)C1CC[C@@]2(C)C3=C(CC[C@]12C)C1(C)CC[C@H](O)C(C)(C)C1CC3 (stereo partly drawn)
inactive: locus YBR021W, strain FUR4, active compounds read low 0.867 | locus YBR229C, strain ROT2, active compounds read low 1.02 | locus YCL029C, strain bik1, active compounds read low 0.972 | locus YDL035C, strain GPR1, active compounds read low 0.904 | locus YDL074C, strain BRE1, active compounds read low 0.962 | [8] 0.992 | locus YDL185W, strain tfp1, active compounds read low 1.01 | locus YDL192W, strain arf1, active compounds read low 0.977 | locus YDR101C, strain arx1, active compounds read low 1.01 | locus YDR150W, strain NUM1, active compounds read low 1.05 | locus YDR162C, strain NBP2, active compounds read low 0.958 | locus YDR318W, strain mcm21, active compounds read low 0.985 | locus YDR388W, active compounds read low 1.03 | locus YDR502C, strain sam2, active compounds read low 0.945 | locus YER110C, active compounds read low 1.01 | locus YER155C, strain BEM2, active compounds read low 1.03 | locus YER167W, strain BCK2, active compounds read low 1.05 | locus YGL086W, strain mad1, active compounds read low 1 | locus YGL248W, strain PDE1, active compounds read low 0.929 | locus YGR135W, strain pre9, active compounds read low 0.941 | locus YGR252W, strain gcn5, active compounds read low 0.78 | locus YHR079C, strain IRE1 (second series), active compounds read low 1.01 | locus YHR094C, strain hxt1, active compounds read low 1.02 | locus YHR129C, strain ARP1, active compounds read low 1.04 | locus YHR200W, strain rpn10, active compounds read low 1.01 | locus YIL066C, strain RNR3, active compounds read low 1.03 | locus YIL073C, strain SPO22, active compounds read low 0.923 | locus YIL125W, strain kgd1, active compounds read low 1.04 | locus YIR030C, strain dcg1, active compounds read low 1.02 | [29] 0.947 | locus YJL134W, strain LCB3, active compounds read low 1.04 | locus YJL168C, strain set2, active compounds read low 1.02 | locus YJL187C, strain SWE1 (second series), active compounds read low 0.959 | locus YKL068W, active compounds read low 1.03 | locus YKL085W, strain MDH1 (second series), active compounds read low 1.05 | locus YKL085W, strain MDH1, active compounds read low 1.05 | locus YKR001C, strain vps1, active compounds read low 0.94 | locus YLR039C, strain RIC1, active compounds read low 0.702 | locus YLR058C, strain SHM2, active compounds read low 0.981 | locus YLR102C, strain apc9, active compounds read low 1.01 | locus YLR262C, strain YPT6, active compounds read low 0.664 | locus YLR268W, strain sec22, active compounds read low 0.957 | locus YLR371W, strain rom2, active compounds read low 1.02 | locus YLR418C, strain cdc73, active compounds read low 0.877 | locus YML016C, strain PPZ1, active compounds read low 1.03 | locus YML032C, strain rad52, active compounds read low 0.956 | locus YML124C, strain tub3, active compounds read low 1.03 | locus YMR078C, strain ctf18, active compounds read low 1.03 | locus YMR223W, strain ubp8, active compounds read low 0.978 | locus YMR307W, strain GAS1, active compounds read low 0.952 | locus YNL067W, strain RPL9B, active compounds read low 0.988 | locus YNL128W, strain TEP1, active compounds read low 0.98 | locus YNL233W, strain BNI4, active compounds read low 0.994 | locus YNL250W, strain rad50, active compounds read low 0.966 | locus YNL271C, strain bni1, active compounds read low 0.994 | locus YNL298W, strain CLA4, active compounds read low 0.924 | locus YNL307C, strain MCK1, active compounds read low 0.998 | locus YNR052C, strain pop2, active compounds read low 0.961 | locus YOL006C, strain TOP1, active compounds read low 0.903 | locus YOL012C, strain htz1 1.68 | locus YOL147C, strain pex11, active compounds read low 1.04 | [55] 1.01 | locus YOR069W, strain VPS5, active compounds read low 1.02 | locus YOR136W, strain idh2, active compounds read low 0.998 | locus YOR144C, strain elg1, active compounds read low 1.02 | locus YOR184W, strain ser1, active compounds read low 0.891 | locus YOR316C, strain cot1, active compounds read low 1.02 | locus YPL241C, strain CIN2, active compounds read low 1.03 | locus YPR119W, strain clb2, active compounds read low 1.03 | locus YPR141C, strain kar3, active compounds read low 1.04 | locus YPR163C, strain tif3, active compounds read low 0.93 | locus YPR167C, strain met16, active compounds read low 0.973 | strain wtn01, active compounds read low 0.974
active: locus YGL078C, strain dbp3, active compounds read low 0.875 | locus YKL009W, strain mrt4, active compounds read low 0.822

From PubChem BioAssay AID1159580 (chemical genetic matrix, 2015)
